38 molecules from PubChem BioAssay (NCI) can be followed below.

Where “and” joins values, the source holds several entries; their conditions need not be identical. Equal entries are not always repeated. About 83,000 compounds went through this panel and 20% of them were active in at least one assay; those are over-represented in the sample as a whole.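 Activity criterion: percent growth below 10, measured after cells in 96-well plates were exposed to a single compound concentration for 48 hours.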 Unmarked numbers belong to inactive results. Calls of active or inactive are those of the source.

The test system of the first assay is NCI-H322M lung. The experiment in a line: NCI-60 one-dose screen, 48 h (100 = growth as untreated, 0 = no growth, -100 = all killed). The settings on record: 10 µM unless noted.
On to `O=C(NN1C(=O)/C(=C/C=C/c2ccc([N+](=O)[O-])o2)SC1=S)c1ccc([N+](=O)[O-])cc1`, for which the growth is -100% (active).

In the case of `O=C(Nc1ccc(-c2ccc3c(c2)NC(=O)/C3=C\c2ccc[nH]2)cc1)Nc1ccc(Cl)c(Cl)c1`, the growth was 73.4%. In the case of `O=C1Nc2ccc(F)cc2/C1=C/C(=O)c1cc2ccccc2oc1=O`, the growth was 104%. Consider `Cc1cnc2ccc(Oc3ccccc3-c3ccccc3)nn12`, for which the growth is 103%.

The next assay concerns HOP-62 NSCLC. The description is as above. The conditions noted are these: 10 µM unless noted.
Take `CCCn1c(NC(=O)c2cccc(C(N)=O)c2)nc2ccc(CN3CCCCC3)cc21`: the growth is 105%.

With `Fc1ccc(Nc2nnc(-c3c[nH]c4ccccc34)o2)cc1`, the growth is 71%. Consider `CC1=C(C(=O)OC(C)C)C(c2ccc(O)cc2)NC(=O)N1` (configuration not stated), for which the growth is 99.4%. As for `COc1ccc(NC(=O)Cn2c(/C=C/c3ccc([N+](=O)[O-])cc3)nc3ccccc3c2=O)cc1`, the growth is 33.2%. In the case of `O=C(c1ccc(O)cc1)C1[C@H](c2ccc(Cl)cc2)[C@@H](c2ccccc2)NC12C(=O)Nc1ccccc12` (some centres not stated), the growth was -20.1% (active). Take `O=c1ccc(Cn2c(C(F)(F)F)cc3c(Cl)ncnc32)c[nH]1`: the growth was 94.7%.

Regarding `O=C(CSc1nc2c(c(=O)[nH]1)CCCC2)Nc1ccccc1C(=O)O`, the growth is 104%. Still for that read-out and setting: to `COc1ccc2[nH]c(O)c(N=Nc3nc(-c4ccc(C#N)cc4)cs3)c2c1` belongs 77.5%. In the case of `COc1ccc(-c2nc3ccc(-c4nnc(SCC(=O)Nc5ccc(/C(C)=N\O)cc5)o4)cc3[nH]2)cc1`, the growth was 77%. On the same count and under the same terms, the result for `Cc1ccc(C2CC(c3ccc(NC(=O)Nc4ccccc4)cc3)=NN2c2ccc(S(C)(=O)=O)cc2)cc1` (configuration not stated) reads -39.8% (active).

In the case of `CN1CCN(C(=O)Oc2cc3c(c4ccccc24)[C@H](CCl)CN3C(=O)c2cc3cc(OCCCN4CCC4)ccc3[nH]2)[C@H]2CSSC[C@H]21`, the growth is -37.8% (active). As for `Cc1ccc(N=Nc2c(N)nn3c(-c4cc5ccccc5oc4=O)ccnc23)cc1`, the growth is 48.5%. As to `C[C@@H]1[C@H]2C[C@@H](C[C@H]1NCc1nc3ccccc3n1C1CCCCCC1)C2(C)C`, the growth was 88.3%. Regarding `Cc1ccc(C(=O)Nc2cc(-n3ccnc3)cc(C(F)(F)F)c2)cc1-n1cc(-c2cnc3cccnn23)nn1`, the growth is 107%.

Turning to `CCC(=O)c1c2c(c3ccc4c5ccccc5ccc4n13)C(=O)c1ccccc1C2=O`, the growth is 81.7%. Regarding `N#Cc1c(NC(=O)N2CCOCC2)n(-c2ccc(OC(F)(F)F)cc2)c2cc(F)ccc12`, the growth is 106%.

Regarding `CC(=O)Nc1cccc(-n2c(COc3ccc(Br)cc3)nc3ccccc32)c1`, the growth is 119% and 114%. As for `COc1ccc(-c2cc(C(=O)OCc3ccc(Br)cc3)nn2-c2ccc(S(C)(=O)=O)cc2)cc1OC`, the growth was 75.9%. On to `Cc1nc(N)ncc1-c1ccc2ncnc(N3CCc4cc(F)c(Cl)cc43)c2c1`, for which the growth was 72.8%.

With `COc1ccc(C(=O)NNC(=O)CSc2nc3sc4c(c3c(=O)n2-c2ccc(Cl)cc2)CCCC4)cc1`, the growth is 18.7%. `Cn1cc(-c2cc3nc(-c4cn(C)c5ncccc45)cc(N)n3n2)c2cc(F)ccc21`: the growth was -14.7% (active). As to `COc1ccc2[nH]c(=O)c(CSc3ccccc3Nc3nccc(-c4ccc(C(F)(F)F)cc4)n3)cc2c1`, the growth was 53.6%.

Turning to `N#CC1=C(c2cccs2)Nc2c(c(-c3ccccc3)nn2-c2ccccc2)C12C(=O)Nc1ccc(Br)cc12` (configuration not stated), the growth is -75.2% (active).

In the case of `CCN1CCN(Cc2ccc(C(=O)Nc3cccc(Nc4ccc5c(OC)cccc5n4)c3)cc2C(F)(F)F)CC1`, the growth was -63.5% (active). Turning to `O=C(Nc1ccc(S(=O)(=O)N2CCCCC2)cc1)C(Cl)Cl`, the growth was 108%. The same measure, in the same setting: the result for `O=[N+]([O-])c1cccc(-c2nnc3c(/C=C/c4ccc(F)cc4)nc4ccccc4n23)c1` reads 97.9%. Turning to `COc1ccc(/C=C/C(=O)c2ccc(OC)c(S(N)(=O)=O)c2)c(C(F)(F)F)c1`, the growth is -5.21% (active). With `COc1ccc2[nH]cc(-c3cc4nc(-c5cn(C)c6ncc(Br)cc56)cc(N)n4n3)c2c1`, the growth was -50.2% (active). For the molecule `N#CC1=C(c2cccs2)Nc2c(c(-c3ccccc3)nn2-c2ccccc2)C12C(=O)Nc1ccc(Cl)cc12` (configuration not stated), the growth is 28.8%. Regarding `Oc1ccc(F)c(Nc2nc(SCCN3CCOCC3)nc3c2cnn3CC(Cl)c2ccc(Br)cc2)c1` (configuration not stated), the growth is 30.3%. On the same count and under the same terms, to `O=C(NNC(=S)NCCc1ccccc1)c1ccc(OCc2nc3ccc(Cl)cc3[nH]2)cc1` belongs 97.4%; to `COc1c(B(O)O)cc(F)cc1-c1nc2c(F)cc3[nH]ncc3c2c2c1CCCC2`, 16.8%.

Consider `C[C@H]1[C@@H](CC(=O)N[C@@H](Cc2coc3ccccc23)B(O)O)O[C@@H]2OC3(C)CC[C@H]4[C@H](C)CC[C@@H]1[C@@]24O3`, for which the growth was 6.31% (active). Same read-out and setting: the result for `C#CCN(C)CCCOc1ccc(N(C)C(=O)c2cc(C(C)C)c(O)cc2O)cc1Cl` reads 34.6%; that for `O=C(NN1C(=O)/C(=C/C=C/c2ccc([N+](=O)[O-])o2)SC1=S)c1ccc([N+](=O)[O-])cc1`, -100% (active). Still for that read-out and setting: the result for `O=C(Nc1ccc(-c2ccc3c(c2)NC(=O)/C3=C\c2ccc[nH]2)cc1)Nc1ccc(Cl)c(Cl)c1` reads 61.9%. As for `O=C1Nc2ccc(F)cc2/C1=C/C(=O)c1cc2ccccc2oc1=O`, the growth was 97.3%. Turning to `Cc1cnc2ccc(Oc3ccccc3-c3ccccc3)nn12`, the growth is 124%.
